Reference: PubChem BioAssay (NCI)
About 83,000 compounds went through this panel and 20% of them were active in at least one assay; those are over-represented in the sample as a whole.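 Assay: single dose, 48 h. Readout: percent growth (0 = no net growth; negative = cell death). Active: <10.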 Active and inactive are the calls of the source.

How the values were obtained:
Test in all cases: NCI-60 one-dose screen, 48 h (100 = growth as untreated, 0 = no growth, -100 = all killed)
Details in all cases: 10 µM unless noted
SR leukemia = tested on: SR leukemia
RPMI-8226 leukemia = tested on: RPMI-8226 leukemia
OVCAR-8 ovarian = tested on: OVCAR-8 ovarian
OVCAR-4 ovarian = tested on: OVCAR-4 ovarian
SK-OV-3 ovarian = tested on: SK-OV-3 ovarian
IGROV1 ovarian = tested on: IGROV1 ovarian
OVCAR-3 ovarian = tested on: OVCAR-3 ovarian
HS 578T breast = tested on: HS 578T breast
NCI/ADR-RES ovarian = tested on: NCI/ADR-RES ovarian
T-47D breast = tested on: T-47D breast
BT-549 breast = tested on: BT-549 breast
MDA-MB-435 melanoma = tested on: MDA-MB-435 melanoma
SW-620 colon = tested on: SW-620 colon
MCF7 breast = tested on: MCF7 breast
HCT-116 colon = tested on: HCT-116 colon
HCC-2998 colon = tested on: HCC-2998 colon
KM12 colon = tested on: KM12 colon
OVCAR-5 ovarian = tested on: OVCAR-5 ovarian

Measured: growth

COc1ccc(C(=O)Cn2cnc3c(Nc4cc(C(=O)Nc5ccc(N6CCN(CCO)CC6)cc5)ccc4C)ncnc32)cc1
inactive: SR leukemia 83.7% | RPMI-8226 leukemia 96.7% | OVCAR-8 ovarian 104% | OVCAR-4 ovarian 106% | SK-OV-3 ovarian 99.2% | IGROV1 ovarian 110% | OVCAR-3 ovarian 100% | HS 578T breast 97.7% | NCI/ADR-RES ovarian 104% | T-47D breast 91.6% | BT-549 breast 94.9% | MDA-MB-435 melanoma 105% | SW-620 colon 105% | MCF7 breast 87.1% | HCT-116 colon 97.3% | HCC-2998 colon 97.4% | KM12 colon 99.4%

C=C(C)[C@@H]1C/C=C(\COC(=O)[C@H](OC(C)=O)C(NC(=O)c2ccccc2)c2ccccc2)CC[C@H]2O[C@]2(C)CC/C=C(\C)CC1 (some centres undefined)
inactive: OVCAR-8 ovarian 86.7% [5 µM] | OVCAR-5 ovarian 88.7% [5 µM] | OVCAR-4 ovarian 62.3% [5 µM] | SK-OV-3 ovarian 87.7% [5 µM] | IGROV1 ovarian 45.9% [5 µM] | HS 578T breast 79.5% [5 µM] | NCI/ADR-RES ovarian 62.9% [5 µM] | T-47D breast 68.7% [5 µM] | BT-549 breast 68.5% [5 µM] | MDA-MB-435 melanoma 67% [5 µM] | SW-620 colon 94.8% [5 µM] | MCF7 breast 38.2% [5 µM] | HCT-116 colon 42.7% [5 µM] | HCC-2998 colon 75.5% [5 µM] | KM12 colon 69.1% [5 µM]
active: SR leukemia 3.12% [5 µM] | RPMI-8226 leukemia -6.61% [5 µM]

CN1CCN(Cn2nc(-c3cc(Cl)cc(Cl)c3Cl)n(/N=C/c3ccc(Cl)cc3)c2=S)CC1
inactive: SR leukemia 38.7% | RPMI-8226 leukemia 96.3% | OVCAR-8 ovarian 93.5% | OVCAR-5 ovarian 96.3% | OVCAR-4 ovarian 94.5% | SK-OV-3 ovarian 101% | IGROV1 ovarian 108% | HS 578T breast 112% | NCI/ADR-RES ovarian 96.6% | T-47D breast 94.9% | MDA-MB-435 melanoma 107% | SW-620 colon 110% | MCF7 breast 95.5% | HCT-116 colon 89.4% | HCC-2998 colon 103% | KM12 colon 107%

COc1ccc(-c2cc3ccc(N(C)C)cc3nc2N)c(F)c1
active: RPMI-8226 leukemia -19.7%
inactive: SR leukemia 12.9% | OVCAR-8 ovarian 26.3% | OVCAR-4 ovarian 42.2% | SK-OV-3 ovarian 46.8% | IGROV1 ovarian 54.3% | OVCAR-3 ovarian 34.6% | HS 578T breast 62.8% | NCI/ADR-RES ovarian 26% | T-47D breast 24.3% | BT-549 breast 18.8% | MDA-MB-435 melanoma 13.9% | SW-620 colon 42.5% | MCF7 breast 14.7% | HCT-116 colon 19.3% | HCC-2998 colon 51.8% | KM12 colon 35%

CN1CCN(CC(O)COc2c(Br)c(Br)c(Br)c3c2OC(C)(C)C3)CC1 (centres undefined)
active: SR leukemia -26.4% | RPMI-8226 leukemia -11.3% | IGROV1 ovarian -66.9%
inactive: OVCAR-8 ovarian 91.1% | OVCAR-5 ovarian 78.9% | OVCAR-4 ovarian 82.3% | SK-OV-3 ovarian 109% | HS 578T breast 55.5% | NCI/ADR-RES ovarian 64.5% | T-47D breast 81.3% | BT-549 breast 78.4% | MDA-MB-435 melanoma 18.7% | SW-620 colon 47.3% | MCF7 breast 59.5% | HCT-116 colon 20.7% | HCC-2998 colon 12.4% | KM12 colon 57.2%

Cc1ccc(N(CC2=NCCN2)c2cccc(O)c2)cc1
inactive: SR leukemia 95.3% | RPMI-8226 leukemia 94.5% | OVCAR-8 ovarian 95.2% | OVCAR-4 ovarian 103% | SK-OV-3 ovarian 105% | IGROV1 ovarian 90.3% | OVCAR-3 ovarian 112% | HS 578T breast 101% | NCI/ADR-RES ovarian 104% | T-47D breast 98.5% | BT-549 breast 89.7% | MDA-MB-435 melanoma 100% | SW-620 colon 102% | MCF7 breast 93.9% | HCT-116 colon 101% | HCC-2998 colon 103% | KM12 colon 104%

COc1cc2c(/C=C3/C(=O)Nc4ccc(O)cc43)c(Cl)n(Cc3cc(OC)c(OC)c(OC)c3)c2cc1C
active: SR leukemia -38.1% | RPMI-8226 leukemia -22.9% | HS 578T breast 4.73% | NCI/ADR-RES ovarian 9.32% | BT-549 breast -7.31% | MDA-MB-435 melanoma 2.91% | MCF7 breast 3.36%
inactive: OVCAR-8 ovarian 22.3% | OVCAR-5 ovarian 74.1% | OVCAR-4 ovarian 21.8% | SK-OV-3 ovarian 38.5% | IGROV1 ovarian 26.9% | T-47D breast 23.5% | SW-620 colon 19.3% | HCT-116 colon 18.1% | HCC-2998 colon 85.5% | KM12 colon 16.3%

COc1cc(NS(=O)(=O)c2ccc(N)cc2)ncn1
inactive: SR leukemia 97.2% | RPMI-8226 leukemia 109% | OVCAR-8 ovarian 102% | OVCAR-4 ovarian 114% | SK-OV-3 ovarian 107% | IGROV1 ovarian 118% | OVCAR-3 ovarian 115% | HS 578T breast 105% | NCI/ADR-RES ovarian 103% | T-47D breast 103% | BT-549 breast 107% | MDA-MB-435 melanoma 99.8% | SW-620 colon 108% | MCF7 breast 94.7% | HCT-116 colon 103% | HCC-2998 colon 109% | KM12 colon 104%

CCN(CC)C(=O)C1CCN(C(=O)c2ccccc2)CC1
inactive: SR leukemia 102% | RPMI-8226 leukemia 97.8% | OVCAR-8 ovarian 103% | OVCAR-4 ovarian 106% | SK-OV-3 ovarian 102% | IGROV1 ovarian 103% | OVCAR-3 ovarian 104% | HS 578T breast 97% | NCI/ADR-RES ovarian 97.9% | T-47D breast 98.4% | BT-549 breast 93.8% | MDA-MB-435 melanoma 104% | SW-620 colon 101% | MCF7 breast 96.6% | HCT-116 colon 99.2% | HCC-2998 colon 106% | KM12 colon 101%

COc1cc2ncnc(Oc3ccc(NC(=O)Nc4ccc(CN5CCOCC5)c(C(F)(F)F)c4)c4ccccc34)c2cc1OC
active: RPMI-8226 leukemia -20.4% | SK-OV-3 ovarian -6.16% | IGROV1 ovarian 6.05% | MDA-MB-435 melanoma 6.39% | MCF7 breast 8.45% | KM12 colon 6.26%
inactive: SR leukemia 17.1% | OVCAR-8 ovarian 18.9% | OVCAR-4 ovarian 13.7% | OVCAR-3 ovarian 31.9% | HS 578T breast 45.5% | NCI/ADR-RES ovarian 21.8% | T-47D breast 10.3% | BT-549 breast 25.2% | SW-620 colon 24.8% | HCT-116 colon 17.4% | HCC-2998 colon 75.9%

CN(C)c1ncc(C#Cc2c(F)cccc2F)c2ccccc12
inactive: SR leukemia 83.8% | RPMI-8226 leukemia 68.1% | OVCAR-8 ovarian 93.7% | OVCAR-4 ovarian 85.3% | SK-OV-3 ovarian 89.3% | IGROV1 ovarian 48.2% | OVCAR-3 ovarian 88.4% | HS 578T breast 108% | NCI/ADR-RES ovarian 92.9% | T-47D breast 36% | BT-549 breast 95.7% | MDA-MB-435 melanoma 105% | SW-620 colon 97.7% | MCF7 breast 28.5% | HCT-116 colon 80.1% | HCC-2998 colon 97.6% | KM12 colon 98%

COc1ccc(Cl)cc1NC(=O)c1cc2c(n1C)-c1nc(NC(=O)C(C)(C)C)sc1CC2
inactive: SR leukemia 85.2% | RPMI-8226 leukemia 83.4% | OVCAR-8 ovarian 109% | OVCAR-4 ovarian 94.8% | SK-OV-3 ovarian 67.7% | IGROV1 ovarian 98.1% | OVCAR-3 ovarian 105% | HS 578T breast 98.5% | NCI/ADR-RES ovarian 93.8% | T-47D breast 64.5% | BT-549 breast 94.6% | MDA-MB-435 melanoma 102% | SW-620 colon 107% | MCF7 breast 79.4% | HCT-116 colon 85.4% | HCC-2998 colon 118% | KM12 colon 94.8%

COc1ccc(/C(Cl)=N/N=C(\Cl)c2cc(OC)c(OC)c(OC)c2)cc1OC(C)=O
inactive: SR leukemia 77.4% | RPMI-8226 leukemia 89.4% | OVCAR-8 ovarian 79.9% | OVCAR-4 ovarian 99.4% | SK-OV-3 ovarian 80% | IGROV1 ovarian 105% | OVCAR-3 ovarian 101% | HS 578T breast 90.4% | NCI/ADR-RES ovarian 89.1% | T-47D breast 66.2% | BT-549 breast 96.1% | MDA-MB-435 melanoma 99.9% | SW-620 colon 93.7% | MCF7 breast 93.9% | HCT-116 colon 90.5% | HCC-2998 colon 102% | KM12 colon 98.2%

NC(=S)NNC1CCCCC1
inactive: SR leukemia 99.1% | RPMI-8226 leukemia 93.9% | OVCAR-8 ovarian 91.2% | OVCAR-4 ovarian 91.1% | SK-OV-3 ovarian 93.3% | IGROV1 ovarian 96.4% | OVCAR-3 ovarian 110% | HS 578T breast 101% | NCI/ADR-RES ovarian 101% | T-47D breast 80% | BT-549 breast 88.4% | MDA-MB-435 melanoma 106% | SW-620 colon 99.7% | MCF7 breast 88.8% | HCT-116 colon 91.8% | HCC-2998 colon 100% | KM12 colon 99.9%

CC(=O)Nc1ccc(OC(=O)c2ccccc2O)cc1
inactive: SR leukemia 96.9% | RPMI-8226 leukemia 101% | OVCAR-8 ovarian 110% | OVCAR-4 ovarian 105% | SK-OV-3 ovarian 105% | IGROV1 ovarian 115% | OVCAR-3 ovarian 110% | HS 578T breast 99.4% | NCI/ADR-RES ovarian 102% | T-47D breast 100% | BT-549 breast 113% | MDA-MB-435 melanoma 98.6% | SW-620 colon 101% | MCF7 breast 99.5% | HCT-116 colon 114% | KM12 colon 99.1%

COC(=O)Nc1nc2ccc(Sc3ccccc3)cc2[nH]1
inactive: SR leukemia 14.5% | RPMI-8226 leukemia 42.1% | OVCAR-4 ovarian 49.4% | SK-OV-3 ovarian 13.5% | IGROV1 ovarian 30.4% | HS 578T breast 30.3% | T-47D breast 60.8% | BT-549 breast 49.5% | SW-620 colon 18.6% | MCF7 breast 21.4% | HCT-116 colon 15%
active: OVCAR-8 ovarian 9.03% | OVCAR-3 ovarian -78.1% | NCI/ADR-RES ovarian -30.1% | MDA-MB-435 melanoma -45.2% | HCC-2998 colon 0.2% | KM12 colon 3.07%

CC(CCC(=O)O)[C@H]1CCC2C3C(=O)C[C@@H]4CC(=O)CC[C@]4(C)C3CC(=O)[C@@]21C (some centres undefined)
inactive: SR leukemia 97.4% | RPMI-8226 leukemia 98.8% | OVCAR-8 ovarian 103% | OVCAR-4 ovarian 112% | SK-OV-3 ovarian 106% | IGROV1 ovarian 105% | OVCAR-3 ovarian 117% | HS 578T breast 105% | NCI/ADR-RES ovarian 99.7% | T-47D breast 97% | BT-549 breast 112% | MDA-MB-435 melanoma 96.5% | SW-620 colon 98.7% | MCF7 breast 105% | HCT-116 colon 112% | HCC-2998 colon 103% | KM12 colon 108%

CCN(CC)CCNCC(O)Cc1ccc(OC)cc1 (centres undefined)
inactive: SR leukemia 88.2% | RPMI-8226 leukemia 98.1% | OVCAR-8 ovarian 89.9% | OVCAR-4 ovarian 120% | SK-OV-3 ovarian 92.3% | IGROV1 ovarian 111% | OVCAR-3 ovarian 108% | HS 578T breast 95.8% | NCI/ADR-RES ovarian 107% | T-47D breast 91.5% | BT-549 breast 83.9% | MDA-MB-435 melanoma 108% | SW-620 colon 103% | MCF7 breast 103% | HCT-116 colon 82.4% | HCC-2998 colon 101% | KM12 colon 106%
